Laboratory results from PubChem BioAssay (EPA / NIEHS).
Records with an inconclusive call do not appear. Activity calls are given as the source filed them. Rule for the calls, unless noted: active = hit-call score of the fitted dose curve at least 0.9, where 1 is the maximum; inconclusive = response in the unintended direction; inactive = score below 0.9.

Experiments:
[1] = target: Cellular tumor antigen p53 (Homo sapiens) (UniProt P04637); experiment: TOX21_p53_BLA_p2_ratio: Tox21 HCT-116 p53 Agonism Beta-lactamase Assay, Ratio, Phase 2 (AID 2283592)
Procedure, shortened: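 Cleaved-to-uncleaved substrate ratio (460 vs 530 nm) measured in HCT116 cells with an inducible beta-lactamase reporter linked to p53 activity. Compounds incubated 16 h at 37C before 2 h room-temperature CCF4-AM loading.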

[2] = TOX21_p53_BLA_p3_viability: Viability Assessment in the Tox21 HCT-116 p53 Agonism Beta-lactamase Assay, Phase 3 (AID 2283593);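 note: cells exposed to compound for 16 h before reading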
Procedure, shortened: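 HCT116 cells, 4000/well, dosed 5 h after plating by pin transfer (217-fold dilution from DMSO stock) and incubated 16 h at 37C, 5% CO2. Viability read as ATP luminescence with CellTiter-Glo after 30 min at room temperature.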

[3] = target: Cellular tumor antigen p53 (Homo sapiens) (UniProt P04637); experiment: TOX21_p53_BLA_p3_ratio: Tox21 HCT-116 p53 Agonism Beta-lactamase Assay, Ratio, Phase 3 (AID 2283596)
Procedure, shortened: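 Cells were seeded at 4000/well, rested 5 h at 37C, then dosed with DMSO compound solutions (217-fold dilution) for 16 h. CCF4-AM substrate was loaded for 2 h at room temperature, and the 460/530 nm emission ratio was fitted for gain of signal versus DMSO.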

[4] = TOX21_p53_BLA_p4_viability: Viability Assessment in the Tox21 HCT-116 p53 Agonism Beta-lactamase Assay, Phase 4 (AID 2283597);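 note: hits lower the luminescence signal meaning cytotoxicity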
Procedure, shortened: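 Viability is taken as cellular ATP: after 16 h compound exposure of HCT116 cells and a 2 h room-temperature CCF4-AM substrate step, CellTiter-Glo reagent is added and luminescence is measured 30 min later.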

[5] = target: Cellular tumor antigen p53 (Homo sapiens) (UniProt P04637); experiment: TOX21_p53_BLA_p5_ratio: Tox21 HCT-116 p53 Agonism Beta-lactamase Assay, Ratio, Phase 5 (AID 2283599)
Procedure, shortened: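 HCT-116 p53-bla cells (4000/well) plated 5 h, dosed with compound (217-fold DMSO dilution) for 16 h at 37 C; CCF4-AM substrate 2 h at room temperature. Activity is the 460/530 nm emission ratio (405 nm excitation), fitted in gain-of-signal direction versus DMSO.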

[6] = target: Cellular tumor antigen p53 (Homo sapiens) (UniProt P04637); experiment: TOX21_p53_BLA_p4_ratio: Tox21 HCT-116 p53 Agonism Beta-lactamase Assay, Ratio, Phase 4 (AID 2283601)
Procedure, shortened: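 HCT-116 p53 beta-lactamase reporter cells (4000/well) preincubated 5 h, then compound (217-fold dilution of DMSO stock) for 16 h at 37C. CCF4-AM substrate added 2 h at room temperature; 460/530 nm emission ratio fitted upward versus DMSO.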

[7] = TOX21_p53_BLA_p5_viability: Viability Assessment in the Tox21 HCT-116 p53 Agonism Beta-lactamase Assay, Phase 5 (AID 2283600)
Procedure, shortened: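 Viability is taken from cellular ATP content, measured by luciferase luminescence in the same wells after the beta-lactamase ratio read. Cells are seeded at 4000 per well and exposed to DMSO-dissolved compounds, diluted 217-fold, for 16 h.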

[8] = CCTE_Harrill_HTTr_Viability_MCF7: CCTE's 6-hour Cell Viability Assessment for the High-Throughput Transcriptomics (HTTr) Platform, in MCF-7 cells cultured in DMEM + 10% fetal bovine serum, Harrill Lab (AID 2284010; active = hit-call score of the fitted dose curve at least 0.9, where 1 is the maximum; inactive = score below 0.9)
Procedure, shortened: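 PI exclusion, high-content imaging; 8-pt dilution series, 6 h exposure; bidirectional fit vs DMSO (neg. ctrl/baseline); gain of signal = loss of membrane integrity.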

[9] = CCTE_Harrill_HTTr_Apoptosis_MCF7: CCTE's 6-hour Apoptosis Assessment for the High-Throughput Transcriptomics (HTTr) Platform, in MCF-7 cells cultured in DMEM + 10% fetal bovine serum, Harrill Lab (AID 2284011; active = hit-call score of the fitted dose curve at least 0.9, where 1 is the maximum; inactive = score below 0.9)
Procedure, shortened: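 Cells are dosed with test chemicals at eight concentrations and imaged 6 hours later for caspase-3/7 activity using a green fluorogenic detection reagent. Activity is fitted in both directions against DMSO controls.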

Measured: AC50

Sequence of Cellular tumor antigen p53 (Homo sapiens) (P04637 whole entry, looked up): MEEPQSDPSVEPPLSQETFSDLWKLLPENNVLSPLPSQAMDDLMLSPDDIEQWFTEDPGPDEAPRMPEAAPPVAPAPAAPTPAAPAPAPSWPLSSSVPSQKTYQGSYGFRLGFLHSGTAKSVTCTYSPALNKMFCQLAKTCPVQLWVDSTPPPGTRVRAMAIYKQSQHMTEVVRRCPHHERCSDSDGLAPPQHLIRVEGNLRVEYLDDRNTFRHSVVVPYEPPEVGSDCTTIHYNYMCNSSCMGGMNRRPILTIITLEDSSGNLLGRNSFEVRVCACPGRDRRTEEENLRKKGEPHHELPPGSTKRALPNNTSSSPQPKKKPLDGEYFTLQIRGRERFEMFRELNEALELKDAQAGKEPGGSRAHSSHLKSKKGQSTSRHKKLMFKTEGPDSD

CC(N)C12CC3CC(CC(C3)C1)C2 (centres undefined)
not listed: [7] | [8] | [9]
inactive: all other assays above

C[C@@H]1[C@H](O)[C@@H](C)/C=C/C=C/C=C/C=C/C=C/C=C/C=C/[C@H](O[C@@H]2O[C@H](C)[C@@H](O)[C@H](N)[C@@H]2O)C[C@@H]2O[C@](O)(C[C@@H](O)C[C@@H](O)[C@H](O)CC[C@@H](O)C[C@@H](O)CC(=O)O[C@H]1C)C[C@H](O)[C@H]2C(=O)O
inactive: all assays above

CCOC(=O)CS
not listed: [8] | [9]
inactive: all other assays above

O=C1OC(O)C(C(Cl)Cl)=C1Cl (centres undefined)
inactive: [7] | [6]
active: [1] 13.2 µM | [2] 14.6 µM | [3] 13.3 µM | [4] 12.7 µM | [5] 25.6 µM
